Data from PMC4336329 (PLoS ONE, 2015).
The campaign covered roughly 310,000 compounds. About 14,000 (4.5%) showed an effect of 50% or more. The effect is printed as a negative number. For the sample, strong results were picked, then their nearest neighbours and some compounds at random.

Target: human ether-à-go-go-related gene (hERG) potassium channel (human, UniProt Q12809)
Experiment: primary screen, population patch clamp on CHO cells stably expressing hERG; higher = less effect of the substance
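Further: peak tail current of the secondary pulse compared with the same well before compound.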

Sequence of human ether-à-go-go-related gene (hERG) potassium channel (Q12809 whole entry, looked up): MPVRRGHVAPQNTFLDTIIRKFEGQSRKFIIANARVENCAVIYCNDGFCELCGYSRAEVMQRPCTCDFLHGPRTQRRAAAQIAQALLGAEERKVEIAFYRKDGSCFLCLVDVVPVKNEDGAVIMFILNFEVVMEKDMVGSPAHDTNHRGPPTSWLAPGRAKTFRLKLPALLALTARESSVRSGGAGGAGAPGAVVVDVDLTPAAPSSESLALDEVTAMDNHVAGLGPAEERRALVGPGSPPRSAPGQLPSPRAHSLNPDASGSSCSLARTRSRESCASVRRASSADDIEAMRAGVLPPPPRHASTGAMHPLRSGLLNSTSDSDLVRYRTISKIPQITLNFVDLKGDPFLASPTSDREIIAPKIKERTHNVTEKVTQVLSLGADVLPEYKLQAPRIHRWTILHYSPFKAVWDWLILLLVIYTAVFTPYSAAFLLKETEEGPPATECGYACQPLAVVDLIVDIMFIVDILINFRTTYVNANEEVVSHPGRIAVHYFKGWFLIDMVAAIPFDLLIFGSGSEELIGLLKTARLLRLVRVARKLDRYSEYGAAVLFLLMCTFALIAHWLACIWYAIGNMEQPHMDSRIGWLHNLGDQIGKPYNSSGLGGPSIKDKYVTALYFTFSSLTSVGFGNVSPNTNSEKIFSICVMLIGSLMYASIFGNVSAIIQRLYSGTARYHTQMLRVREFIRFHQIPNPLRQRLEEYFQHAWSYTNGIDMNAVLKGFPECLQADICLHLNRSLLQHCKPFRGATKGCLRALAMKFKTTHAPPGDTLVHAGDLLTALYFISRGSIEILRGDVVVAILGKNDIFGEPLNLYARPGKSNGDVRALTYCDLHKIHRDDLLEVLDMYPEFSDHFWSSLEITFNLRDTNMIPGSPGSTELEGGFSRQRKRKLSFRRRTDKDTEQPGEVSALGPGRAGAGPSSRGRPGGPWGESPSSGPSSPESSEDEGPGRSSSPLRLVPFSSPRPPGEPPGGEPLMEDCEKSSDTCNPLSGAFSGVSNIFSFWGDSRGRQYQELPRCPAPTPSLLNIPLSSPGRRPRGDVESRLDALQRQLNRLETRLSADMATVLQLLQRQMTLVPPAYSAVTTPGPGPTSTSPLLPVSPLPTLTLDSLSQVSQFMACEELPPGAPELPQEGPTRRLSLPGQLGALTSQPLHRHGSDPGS

Compound | hERG current change (%, negative = inhibition) at 10uM [%]
CCOC(=O)c1cnc2c(OC)cccc2c1Oc1ccccc1 | 3.3
Cc1ccc(CN2CCC(CNS(=O)(=O)c3ccc(-c4ccc(=O)[nH]n4)s3)CC2)cc1 | -60.6
COc1cc(C(=O)NC2CCCC2)c(Br)c(OC)c1OC | 7.61
COc1cc(NC(N)=S)c(OC)cc1Cl | 6.66
O=C(NNC1CC(=O)N(c2ccc3c(c2)OCCO3)C1=O)c1ccc(Cl)cc1 (stereo not shown) | 10.1
CN(C(=O)Nc1ccccc1)C1CCCCC1 | 10.2
CC(C)Cn1c(N)c(C(=O)COC(=O)CCc2nc3ccccc3s2)c(=O)n(C)c1=O | -69.3
CCc1nnc(NC(=O)C2CC(=O)N(CCc3ccc(F)cc3)C2)s1 (stereo not shown) | 4.54
Cc1cc(/C(=N/O)C(C)(C)NO)ccc1Cl | 5.73
O=C(COC(=O)CCC1CCCC1)Nc1ccc(Cl)cn1 | 15.2
Cc1cc(C)n(-c2nc3c(c(=O)[nH]c(=O)n3C)n2CC(O)COc2ccccc2C)n1 (stereo not shown) | -31.9
CCc1nnc(NC(=O)CN2C(=O)c3ccccc3S2(=O)=O)s1 | 10.7
CC1(C)Cc2c(sc3c2C(=O)N(c2ccccc2)C2=NCCN23)CS1.Cl | -5.58
CCc1nnc(SCC(=O)Nc2nccs2)n1CC | 18
COc1cccc(CN(C)CC2CCCN(CCc3ccccc3C)C2)c1 (stereo not shown) | -109
CCn1c(SCC(=O)NCCc2ccccc2)nc2c(c1=O)SC(C)C2 (stereo not shown) | 5.03
Cc1cc(CN2CCCC(C(=O)Nc3cccc(-n4cccn4)c3)C2)cc(C)c1O (stereo not shown) | -42
Cc1ccc(-c2nc(=O)[nH]c3ccccc23)cc1 | -20
CC(CCc1ccccc1)NC(=O)CNC(=O)c1cccs1 (stereo not shown) | -5.72
O=C1CSc2ccc(C(=O)Nc3cccc(S(=O)(=O)Nc4ccc(Br)cc4)c3)cc2N1 | 15
Cc1ccc(C(=O)Nc2cccc(NC(=O)c3ccc(C)cc3)n2)cc1 | 2.01
CN(Cc1ccccc1)S(=O)(=O)c1ccc(Cl)c(C(=O)NCc2ccc3c(c2)OCO3)c1 | 5.48

Compound | hERG current change (%, negative = inhibition) at 10uM [%]
O=c1[nH]c([N+](=O)[O-])nn1C(c1ccccc1)c1ccccc1 | -13.7
COCc1ccc(C(=O)N(C)CC2CCCN(CCc3ccc(OC)cc3)C2)o1 (stereo not shown) | -69.5
COc1ccc(/C=N/Nc2cc(C)nc3ccc(Br)cc23)cc1 | -35.1
CN(Cc1ccccc1)S(=O)(=O)c1ccc(Cl)c(C(=O)NCc2ccncc2)c1 | -55.8
O=C(COc1ccc2c(c1)oc(=O)c1ccccc12)NCCN1CCOCC1 | -11
CCOC(=O)C(NC(C)=O)C(=O)Nc1ccc(C)cc1C (stereo not shown) | 15.7
CCCCC(C(=O)NC(=O)NCc1ccccc1)N1C(=O)c2ccccc2C1=O (stereo not shown) | 11
COc1ccccc1Nc1nc(NCC2CCCO2)c2ccccc2n1.Cl (stereo not shown) | -59.6
Cc1ccc(S(=O)(=O)NCCSc2nnnn2C)cc1 | -2.53
Cc1cccc(C(CC(=O)N2CCCCC2)c2ccccc2)c1O (stereo not shown) | -34.2
COc1ccc(C(=O)CC(=O)C(=O)Nc2cccc(C(C)=O)c2)cc1 | 29.9
Cl.N=c1n(CCO)c2ccccc2n1Cc1ccc(Cl)cc1 | -40.1
COc1cccc(CN2CCN(Cc3cccn3-c3cccnc3)CC2CCO)c1 (stereo not shown) | -71.4
COc1cc(Br)c(-c2sc(Nc3ccccc3)n[n+]2-c2ccccc2)cc1OC.[Cl-] | -68.7
CC(=O)Nc1cc(NC(=O)C2C3C=CC(C3)C2C(=O)O)ccc1Cl (stereo not shown) | 14.5
COc1cccc(Nc2ccc(C(=O)O)cc2N)c1 | 11.3
Cc1cc(Oc2ccc(C#N)cc2)nc(NCc2ccccc2)n1 | 2.36
CCOc1cc(CN2CCCC(CO)(Cc3ccc(F)cc3F)C2)ccc1OC (stereo not shown) | -55.9
Cc1cc(OCC(O)CN)ccc1Cl (stereo not shown) | 8.74
CN1CCN(C2=Cc3ccccc3Sc3cc(F)c(F)cc32)CC1.CS(=O)(=O)O | -22.5
COc1ccc(OC)c(S(=O)(=O)N2CCCC(C(=O)NCCN3CCOCC3)C2)c1 (stereo not shown) | 21.2
CCS(=O)(=O)NCC(c1ccco1)N1CCN(c2ccccc2F)CC1 (stereo not shown) | -1.69

Compound | hERG current change (%, negative = inhibition) at 10uM [%]
CCCCc1cc(=O)oc2cc(C)cc(OCC(=O)NCc3ccncc3)c12 | -84.1
Cc1cccc(NC(=O)C2CCN(C(=O)[C@@H]3Cc4ccccc4CN3)CC2)c1 | -67.2
O=C(c1ccccc1[N+](=O)[O-])N1CCN(Cc2ccc3c(c2)OCO3)CC1 | -13.4
Cc1n[nH]c(=O)c2c(NC(=O)CSc3cc(Cl)ccc3Cl)oc(C)c12 | -10.9
Cc1ccc2nc(N(CCCN(C)C)C(=O)c3ccc(S(=O)(=O)N4CCCCCC4)cc3)sc2c1.Cl | -58
CCN(CC)C(=O)CSc1nc2ccccc2c(=O)[nH]1 | 12.5
CCC(C)(C)NC(=O)C(C(C)C)N(CC1CCCO1)C(=O)CNS(=O)(=O)c1ccccc1 (stereo not shown) | -2.21
Cc1c(C(O)CN2CCC(C(N)=O)CC2)c2ccccc2n1C (stereo not shown) | -3.73
O=C(Nc1ccc(OC(F)F)cc1)c1cc(S(=O)(=O)N2CCOCC2)ccc1F | -31.3
COc1ccc(S(=O)(=O)NC(C)C(=O)NCc2ccncc2)cc1OC (stereo not shown) | 15.7
CCC(NC(=O)c1ccccc1NC(=O)c1ccco1)C(=O)NC1CCCCC1 (stereo not shown) | -22.5
OCC1(Cc2ccccc2)CCN(Cc2cccc(F)c2F)CC1 | -11.3
O=C(NCC1CCCO1)c1ccc(-c2cccc(C(F)(F)F)c2)o1 (stereo not shown) | -16.2
Cc1ccc(NC(=S)NCCc2c[nH]c3ccccc23)cc1 | -1.12
Cn1c2ccccc2c(=O)c2ccc(F)cc21 | 0.557
COc1ccc(/C=C(/NC(=O)c2ccccc2)c2nc3ccccc3[nH]2)cc1OC | -12.5
c1ccc2c(N3CCCCC3)nc(N3CCCC3)nc2c1 | -69.6
COc1ccc(C(=O)N2CCN(c3ccc(C)c(C)c3)CC2)cc1OC | -6.14
CCOCCOC(=O)c1[nH]c2c(c1C)C(=O)CC(c1ccccc1)C2 (stereo not shown) | 7.35
CN(CC(=O)NCCc1ccccn1)S(=O)(=O)c1ccc(Cl)cc1 | -17
Cn1nc(-c2ccc(Cl)cc2)c2cc(C(=O)NCCCN3CCOCC3)sc21 | -13.1
O=C(c1ccc(OC2CCN(Cc3cccc(F)c3)CC2)cc1)N1CCCCC1 | -23.4

Compound | hERG current change (%, negative = inhibition) at 10uM [%]
Cc1cc(Cl)cc(Cl)c1OCCCCN(C)C.O=C(O)C(=O)O | -43.7
C=CCNC(=S)N1CCN(c2ccc([N+](=O)[O-])cc2)CC1 | -63.6
C/C(=N\NC(=O)CN1CCN(S(=O)(=O)c2ccc(C)cc2)CC1)c1ccncc1 | -77.1
CSc1ncc(CN2CCCC(C(=O)c3ccccc3SC)C2)cn1 (stereo not shown) | -65.1
CC1(C)CC2CC(C)(CN2S(=O)(=O)c2ccc(F)cc2F)C1 (stereo not shown) | -11.8
COc1ccc2cc3cc(C(=O)NCCN4CCN(c5ccccc5F)CC4)oc3nc2c1 | -15.8
O=C(c1ccc(F)c(S(=O)(=O)N2CCOCC2)c1)N1CCN(c2ccc(F)cc2)CC1 | -60.5
Cc1ccc(CNC(=O)CCc2c(C)nc3c(c(C)nn3-c3ccc(C)cc3)c2C)cc1 | 10.1
Cc1cc(OCC(=O)N[C@H](C(=O)O)c2ccccc2)c2c3c(c(=O)oc2c1)CCC3 | 12.1
O=C(c1cc(C2CC2)on1)N1CCCC(N2CCN(c3cccc(C(F)(F)F)c3)CC2)C1 (stereo not shown) | -48.7
O=C(CCN1C(=O)C2C3C=CC(C3)C2C1=O)N1CCN(c2ccc(F)cc2)CC1 (stereo not shown) | -25.8
CC1CCN(CCCNC(=O)c2cc3c(Cl)nc4ccccc4c3s2)CC1 | -66.2
CC(C)(C)NC(=O)CN1CCCN(C(=O)c2cccc(S(=O)(=O)N3CCc4ccccc43)c2)CC1 | -7.51
CN(C)S(=O)(=O)N1CCCC(C(=O)c2ccc(-c3ccccc3)c(F)c2)C1 (stereo not shown) | 7.39
CC(OC(=O)c1nn(C)c(=O)c2ccccc12)C(=O)Nc1ccc(S(N)(=O)=O)cc1 (stereo not shown) | 11.6
N#Cc1ccc(-c2ccccc2)nc1Sc1ccc(F)cc1 | 13.2
CCNc1nc(NCC)nc(Oc2ccc(C(=O)OC)cc2)n1 | -5.78
Cc1ccc(C(=O)c2ccc(N3CCOCC3)c(F)c2)cc1 | -22
CCOC(=O)Cn1cnc2c(cnn2-c2ccc(Cl)cc2)c1=O | -4.32
